Screening data as filed in PubChem.
PLCg1 inh: PLC-gamma1 (human) inhibition, primary screen. P19174. purified PLC-gamma1, fluorogenic substrate, fluorescence. inhibition, % at 12.2 µM. 370,000 tested, 0.84% active. AID 720700; in the data active means inhibition above about 9.5%
ADAM17 inh: ADAM17 inhibition, QFRET primary screen. inhibition, % at 6.95 µM. recombinant ADAM17, EDANS/DABCYL FRET peptide cleavage. P78536. 370,000 tested, 0.83% active;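 active means inhibition above the mean of compounds lying between control limits plus 3 SD, set per campaign, cut at about 8.5% in these data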;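 further: 0% = DMSO-only wells as the low control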
PLCb3 inh: blocks human PLC-beta3 enzyme activity. Q01970. Purified PLC-beta3, fluorogenic substrate, fluorescence. inhibition, % at 12.2 µM. 370,000 tested, 0.18% active. AID 720704;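 further: 0% = median of compound wells on plate and 100% = full blocker control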
ADAM10 inh: ADAM10 inhibition, QFRET primary screen | AID 720582 | O14672 | recombinant ADAM10, EDANS/DABCYL FRET peptide cleavage, 3 h | 370,000 tested, 0.62% active | inhibition, % at 7 µM;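 active means inhibition above a per-campaign cutoff equal to the mean of compounds falling between control-based bounds plus 3 SD, cut at about 20% in these data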;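 further: 0% = DMSO wells while the 100% control is not disclosed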
proKLK7 act: activates the human kallikrein-7 zymogen; activation, % at 7 µM; purified proKLK7, EDANS-DABCYL substrate fluorescence; 100% is mature enzyme control, 0% vehicle; 370,000 tested, 0.9% active; P49862;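 active means activation above the mean of all tested compounds plus 3 SD, computed per campaign excluding outliers beyond control limits, cut at about 13% in these data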
Target sequence (P49862 whole entry, looked up): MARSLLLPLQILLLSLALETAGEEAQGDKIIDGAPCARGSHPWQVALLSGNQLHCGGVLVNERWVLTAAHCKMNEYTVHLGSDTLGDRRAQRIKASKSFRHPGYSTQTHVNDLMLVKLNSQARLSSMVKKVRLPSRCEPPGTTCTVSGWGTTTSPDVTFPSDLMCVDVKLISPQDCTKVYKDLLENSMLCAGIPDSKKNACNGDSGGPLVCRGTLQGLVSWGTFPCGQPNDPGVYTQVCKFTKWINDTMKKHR
PLCgamma1 ctr: PLC-gamma1 inhibition, counter-screen for PLC-beta3 hits; inhibition, % at 12.3 µM; purified PLC-gamma1, fluorogenic substrate, fluorescence; AID 743258; 3,300 tested, 3.1% active; shares compounds with PLCg1 inh; in the data active means inhibition above about 9.5%
PLCb3 confirm: human PLC-beta3 inhibition, confirmation; purified PLC-beta3, fluorogenic substrate fluorescence; shares compounds with PLCg1 inh; AID 743261; inhibition, % at 12.3 µM; 3,300 tested, 1% active
* = called active by the depositor; . = no result given. In the library only some 2.9% were active in any assay of this set; here they are far more common. Unless noted, no stated cut-off is given here; in the data, active means inhibition above about 11%; inactive means the rest.

SMILES	PLCg1 inh	ADAM17 inh	PLCb3 inh	ADAM10 inh	proKLK7 act	PLCgamma1 ctr	PLCb3 confirm
COc1ccc(-n2c(SCC(=O)Nc3ccccc3-c3ccccc3)nnc2-c2ccccn2)cc1	10.2*	5.3	6.5	7.4	0.3	0.8	-4.2
CCOC(=O)c1c(C)[nH]c(C)c1S(=O)(=O)N(C)Cc1ccco1	10.5*	0.7	-3.0	3.3	0.4	0.1	-4.9
N#CCC[C@@H]1CC[C@]2(CCCN(Cc3ccc(Br)cc3)C2)O1	9.5*	-7.3	3.0	-6.3	-0.9	2.6	4.6
CN(C(=O)c1cc(S(=O)(=O)N2CCOCC2)cs1)c1ccccc1	2.9	-2.8	-1.8	-4.6	-0.2	.	.
Cc1cc(-n2cnnn2)cc(C)c1S(=O)(=O)N(C)c1ccccc1	1.1	2.3	-3.8	14.9	0.1	.	.
CCCOc1ncnc2c1sc1nc3c(cc12)COC(C)(C)C3	6.6	0.1	-0.6	-2.8	-1.0	.	.
CCc1ccc(-c2cc(C)no2)cc1S(=O)(=O)N1CCN(C(=O)c2ccco2)CC1	-3.5	-3.6	-10.5	-0.9	0.6	.	.
COc1cc(S(=O)(=O)N2CCN(c3ccccc3)CC2)ccc1Cl	10.2*	4.4	0.9	10.6	-0.6	-6.7	-1.6
O=C(CC1SC(=Nc2ccccc2)N(CCc2ccccn2)C1=O)Nc1ccc(F)cc1 (stereo not given)	9.8*	0.0	4.8	7.4	0.5	3.0	5.2
CCNC(=O)C1CCCN(C(=O)c2ccc(OC(F)F)cc2)CC1 (stereo not given)	1.7	1.6	-0.6	5.6	0.5	.	.
NC(=O)c1ccc(NC(=O)CN2C(=O)NC(c3ccccc3)(c3ccccc3)C2=O)cc1	10.5*	2.9	-5.0	15.2	1.0	-3.0	-1.6
COC(=O)C1CN(C2CCCC2)CCS(=O)(=O)N1Cc1ccc(OC)cc1 (stereo not given)	-0.7	-3.1	-1.9	-2.2	-0.3	.	.
COC(=O)C1CN(Cc2ccc(OC)cc2)CCS(=O)(=O)N1Cc1cn(Cc2ccc(C)cc2)nn1 (stereo not given)	-0.3	-1.8	-0.8	-4.2	0.1	.	.
CC[C@]12c3[nH]c4ccccc4c3CCN1C(=O)C(CC(=O)NCc1ccco1)C[C@@H]2C(=O)N1CCN(C(=O)c2ccco2)CC1 (stereo not given in full)	-0.8	-3.8	-2.1	-3.6	-0.3	.	.
Cc1ccc(N/C(N)=N/c2nc(C)cc(N3CCCCC3)n2)c(C)c1	4.3	0.0	4.4	-2.2	0.5	.	.
O=c1c2ccccc2[nH]c(=S)n1CCCN1CCOCC1	8.8	-3.6	5.0	-1.8	-0.2	.	.
CN(C)C(=O)OCC1COc2ccccc2O1 (stereo not given)	9.9*	-4.5	-1.3	-8.2	-0.3	-4.6	-1.1
O=C(Nc1ccccc1N1CCOCC1)c1ccc(Cl)c(S(=O)(=O)NCc2ccco2)c1	9.7*	6.0	-2.8	15.2	0.8	-3.8	-4.1
O=S(=O)(Nc1ccccc1)N1CCCCC1	10.9*	3.1	13.1*	7.4	0.4	-4.9	2.0
Cc1nn(C)cc1CN(C)C(=O)CCc1nnc(CCC2CCCCC2)o1	10.8*	-2.2	-1.8	-13.1	0.2	-5.4	0.0
COc1ccc(Cc2c(C(C)(C)C)nc3c(C)cc(Br)cn23)c(C)c1	-21.3	-3.0	-31.4	-27.3	0.2	.	.
Cc1noc2c1C(c1ccc(N(C)C)cc1)C1=C(CC(C)(C)CC1=O)N2 (stereo not given)	-11.6	-0.6	-22.6	-1.2	0.5	.	.
COc1ccc(NC(=O)CN2CCC(C)CC2)cc1	12.2*	4.1	8.6	1.7	0.4	-6.2	-2.3
COC(=O)c1ccccc1S(=O)(=O)NCc1nc2nc(C)cc(C)n2n1	0.9	-0.6	0.6	-2.5	0.1	.	.
C=C1c2cccc(O)c2C(O)=C2C(=O)[C@]3(O)C(O)=C(C(N)=O)C(=O)[C@@H](N(C)C)[C@@H]3[C@@H](O)[C@H]12	15.3*	-2.6	-33.0	-21.3	-7.6	-159.7	-188.1
CN1N=C(C(=O)N2CCCC(N3CCN(c4ccc(F)cc4)CC3)C2)CCC1=O (stereo not given)	-1.8	-5.7	-4.9	2.9	-0.1	.	.
CCCCC[C@H](C)N1C[C@H](COCc2ccccc2)Oc2cc(N3CCC[C@@H]3CO)ccc2S1(=O)=O	-2.4	6.0	1.8	8.9	-0.8	.	.
Cc1nn(-c2ccccc2)c(C)c1N	2.1	-0.2	3.4	-0.4	-0.8	.	.
